Only some compounds are listed: those with a hit (about 18% of all), similar ones and a draw of the others.
VDR inh: inhibitors of human vitamin D receptor | P11473 | VDR-SRC2-3 peptide fluorescence polarization, 2 h | Potency, µM, for inactives: max response, negative = inhibition, hits mostly inhibitors | actives 0.93% (n = 400,000) | AID 504847
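Fluorescence polarization assay measuring small-molecule disruption of VDR binding to the coregulator peptide SRC2-3. Compounds were pin-transferred (23 nl) into the reagent mix and incubated 2 h at room temperature before reading.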
PLK1 PBD inh: blocks phosphopeptide binding to human PLK1 polo-box domain; P53350; Plk1 PBD binding of FITC phosphopeptide, fluorescence polarization; Potency, µM, for the others: max response, negative = inhibition, usual class: inhibitors; actives 2.8% (n = 360,000); AID 720504; also: series mostly up to about 57 µM; nearly all actives have a fitted effect of over 65% in size
TDP1 cell CPT: growth inhibition of DT40 Tdp1-/-;hTDP1 cells with camptothecin (screen for TDP1 inhibitors) | chicken DT40 Tdp1-/-;hTDP1 cells + 20 nM CPT, ATP luminescence, 48 h | Potency, µM (top dose mostly 46.2 µM), for inactives: at the highest dose activity change, negative = growth inhibition, usual class: inhibitors | actives 12% (n = 420,000); also: nearly all actives have a fitted effect of over 55% in size
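Chicken DT40 Tdp1-/- cells complemented with human TDP1, 400 cells/well, exposed to compounds plus 20 nM camptothecin for at least 48 h at 37 C; viability read as ATP content by CellTiter-Glo luminescence.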
GCN5L2 inh: inhibitors of human GCN5L2 histone acetyltransferase | AID 504327 | Q92830 | GCN5L2 HAT assay, ThioGlo1 CoA-SH fluorescence | Potency, µM (doses to about 58.9 µM), without a hit: top-dose activity change, negative = inhibition, most hits filed as inhibitors | actives 0.21% (n = 390,000)
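GCN5L2 (20nM final) in 50mM HEPES, 0.1mM EDTA pH 7.5, 0.01% Tween-20 was preincubated 15 min at room temperature with compound, then given ThioGlo1 (50uM), H3(1-25) peptide (75uM) and acetyl-CoA (70uM); CoA-thiol fluorescence (Ex340/Em540) was read at 0 and 20 min.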
TDP1 inh: inhibitors of human tyrosyl-DNA phosphodiesterase TDP1 | Q9NUW8 | recombinant TDP1, AlphaScreen DNA substrate cleavage | Potency, µM (highest dose often 130 µM), for inactives: at the top dose activity change, negative = inhibition, actives largely listed as inhibitors | actives 0.28% (n = 350,000); also: nearly all actives have a fitted effect of over 40% in size
Target sequence (Q9NUW8 whole entry, looked up): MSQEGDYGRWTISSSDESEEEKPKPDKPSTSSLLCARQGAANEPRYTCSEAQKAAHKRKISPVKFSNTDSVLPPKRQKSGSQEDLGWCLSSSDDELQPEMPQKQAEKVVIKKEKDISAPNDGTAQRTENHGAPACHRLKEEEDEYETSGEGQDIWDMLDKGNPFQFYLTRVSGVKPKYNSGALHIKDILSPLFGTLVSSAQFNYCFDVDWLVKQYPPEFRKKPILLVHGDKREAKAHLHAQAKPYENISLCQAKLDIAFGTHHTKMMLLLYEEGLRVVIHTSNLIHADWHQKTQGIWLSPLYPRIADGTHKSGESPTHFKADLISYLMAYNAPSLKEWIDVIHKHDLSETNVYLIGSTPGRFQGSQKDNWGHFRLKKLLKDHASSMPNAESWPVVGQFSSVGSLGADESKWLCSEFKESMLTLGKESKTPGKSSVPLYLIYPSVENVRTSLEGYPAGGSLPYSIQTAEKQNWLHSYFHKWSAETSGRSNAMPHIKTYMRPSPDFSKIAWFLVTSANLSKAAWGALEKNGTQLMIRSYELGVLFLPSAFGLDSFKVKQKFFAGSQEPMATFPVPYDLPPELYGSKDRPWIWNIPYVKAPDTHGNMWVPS
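Compounds were preincubated with Tdp1 (1 nM final) for 15 min at room temperature before substrate (15 nM final) started a 5 min reaction; beads (10 ug/ml final) were then added for 10 min before AlphaScreen detection.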
TDP1 cell noCPT: qHTS for Inhibitors of human tyrosyl-DNA phosphodiesterase 1 (TDP1): qHTS in cells in absence of CPT. DT40 Tdp1-/- hTDP1 cells, no CPT, ATP luminescence, 48 h. Potency, µM (doses to about 46.2 µM), for inactives: at the highest dose activity change, negative = growth inhibition, actives largely listed as inhibitors. actives 15% (n = 420,000); also: nearly all actives have a fitted effect of over 55% in size
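Chicken DT40 Tdp1-/- cells stably complemented with human TDP1 were seeded at 400 cells/well with DMSO in place of 20 nM camptothecin. After compound pinning, cells grew at least 48 hr at 37 °C; viability read by CellTiter-Glo luminescence.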
Active calls of the source: *; ? = inconclusive; / = no result shown; [ ] = dose if it differs, or a comment. Calls follow the shape of the dose curve; as a rule, active = well fitted curve in the direction sought with a large enough effect; inconclusive = small, poorly fitted or top-dose-only effect, or another doubt; inactive = no such curve, though single readings can be large; an effect the other way counts as inactive or inconclusive. % is scaled to controls: 0 for no effect and ±100 for the full control effect; potency is read from the fitted curve at half-maximal effect.

SMILES | VDR inh | PLK1 PBD inh | TDP1 cell CPT | GCN5L2 inh | TDP1 inh | TDP1 cell noCPT
CCCCNC(=O)C1CC(c2ccc(C(F)(F)F)cc2)=NO1 (stereo not given) | 1% | 2% | 18µM* | 3% | 5% | 9.2µM*
CC1CCc2c(sc3nc(SCC(=O)NCc4ccco4)nc(N)c23)C1 (stereo not given) | -2% | -25% | 18µM* | -9% | 6% | 13µM*
Cc1cccc(C)c1NC(=O)c1nc(S(C)(=O)=O)ncc1N(Cc1ccc(C(C)(C)C)cc1)Cc1ccco1 | 2% | / | ? | -13% | 5% | ?
Cc1ccc(-c2nc3ccc(C)cn3c2Cc2ccccn2)cc1 | / | -9% | ? | / | / | 18µM*
OC[C@@H]1CN(Cc2cccc(C(F)(F)F)c2)C[C@H](n2cnc3c(NC4CC4)ncnc32)O1 | / | 4% | ? | / | / | ?
CCOc1ccc(S(=O)(=O)Nc2cccc(Cl)c2)cc1 | -2% | -7% | 23µM* | / | / | ?
Cc1cccn2c(=O)c(/C=C(\C#N)C(N)=O)c(N3CCN(c4ccccc4)CC3)nc12 | -5% | ? | ? | 0% | / | 6.5µM*
CCC(C)NC(=O)c1sc2nc(C)c(C(=O)Nc3ccc(Cl)cc3)c(-c3ccc(Br)cc3)c2c1N (stereo not given) | -12% | / | ? | -7% | 3% | 21µM*
Cc1ccc(C(=O)Nc2ccccc2C(=O)OCc2cc(=O)n3nc(C4CC4)sc3n2)cc1 | 3% | / | 6% | 20% | 4% | -12%
CCOc1ccc(S(=O)(=O)Nc2ccc3c(c2)N(C(C)=O)CCC3)cc1 | 2% | / | ? | 17% | 1% | 18µM*
Cc1cc(C(=O)N2CCCC(C(=O)c3cccc4ccccc34)C2)nc(C)n1 (stereo not given) | 3% | -5% | ? | -4% | / | ?
Cc1ccc(NC(=O)CCc2c(C)nc3c(-c4ccc(F)cc4)c(C)nn3c2C)cc1F | -26% | / | -20% | -1% | 1% | ?
COCCCNC(=O)c1ccc(Cn2c(=O)c3cccn3c3cccnc32)cc1 | 0% | / | ? | -2% | 0% | ?
CCC1CCCCN1CCCNC(=O)c1cn(CC)c2ccc(S(=O)(=O)N3CCc4ccccc4C3)cc2c1=O (stereo not given) | 5% | -21% | ? | -1% | 5% | ?
CN(CC(=O)Nc1ccccc1Cl)C(=O)C1CCN(C(=O)c2ccc(F)cc2)CC1 | 4% | -1% | -15% | 3% | 0% | -17%
COc1ccc(Nc2nc(N3CCN(S(=O)(=O)N(C)C)CC3)nc3ccccc23)cc1 | 5% | 2% | 12µM* | -14% | / | 8.2µM*
COc1cc2cnc(-c3ccccc3)c(C(=O)c3ccc(OCc4ccccc4)cc3)c2cc1OC | 0% | -10% | ? | -14% | 3%[56.1 µM] | ?
COc1ccc(NC(=O)c2ccncc2)cc1S(=O)(=O)N1CCCCC1 | / | 5% | -3% | / | / | 1%
COc1ccc(C(=O)/C=C/c2ccsc2)cc1CSCC(=O)O | ? | -17% | 9.2µM* | -11% | -19% | 12µM*
COc1ccc(OC)c(S(=O)(=O)Nc2cc3c4c(c2)CCC(=O)N4CCC3)c1 | -12% | -2% | ? | -8% | 1% | -28%
C[C@H](NC(=O)c1[nH]cnc1C(=O)Nc1ccon1)c1ccccc1 | -9% | -12% | ? | 4% | 1% | ?
COC(=O)[C@@H]1CCCN1C(=O)c1c(OC)cc(=O)n2c1CCN(Cc1ccc3nsnc3c1)CC2 | / | / | 1% | / | / | -15%
CN(C)c1ncnc2ccc(-c3cccnc3)cc12 | ? | / | 12µM* | -18% | / | 23µM*
Cc1ccccc1CN(c1ccc(C(=O)N2CCc3ccccc3C2)cc1)S(C)(=O)=O | 6% | 3% | 12µM* | -5% | 5% | 15µM*
CC1=C(C(=O)N2CCCCCC2)CC(CC(=O)NCCCN(C)C)C(=O)N1Cc1ccc(F)cc1 (stereo not given) | / | 0% | -21% | / | / | -1%
SMILES | VDR inh | PLK1 PBD inh | TDP1 cell CPT | GCN5L2 inh | TDP1 inh | TDP1 cell noCPT
Cc1csc(NC(=O)CSc2nc3[nH]c(=O)cc(O)c3s2)n1 | -3% | -7% | 21µM* | / | / | 15µM*
Cc1cc(Nc2ccccc2Cl)c2ccccc2n1 | 3% | -16% | 23µM* | / | / | 13µM*
COC(=O)[C@@H]1[C@H]2SC(C)(C)[C@H](C(=O)OC)N2C(=O)N1Cc1cc2ccccc2n1S(=O)(=O)c1ccccc1 | / | / | ? | / | / | 13µM*
COc1ccc(CCNc2c3ccccc3nc3ccccc23)cc1OC | 15% | 3% | ? | -5% | 1% | 21µM*
CCC12CN3CC(CC)(CN(C1)C3c1ccc(OCc3ccccc3)cc1)C2=O (stereo not given) | 1% | / | ? | 3% | 7% | ?
CC1CC(C)CN(S(=O)(=O)c2cc3c4c(c2)CCC(=O)N4CCC3)C1 (stereo not given) | -7% | -8% | ? | 0% | -4% | 18µM*
CN(C(=O)CSc1nc2c(c(=O)[nH]1)CCCC2)C1CCCCC1 | -12% | 27µM* | ? | -5% | 5% | -5%
O=C(CN1C(=O)NC(c2ccccc2)(c2ccccc2)C1=O)N1CCN(c2ccc(F)cc2)CC1 | 2% | 2% | ? | -11% | 3% | ?
Cc1cc(O)cc(O)c1/C=N/NC(=O)c1ccc2c(c1)OCCO2 | / | -17% | 5.8µM* | / | / | 6.5µM*
CC(Sc1ccc(S(=O)(=O)N2CCOCC2)cn1)c1ccccc1Cl (stereo not given) | 0% | ? | ? | -11% | 0% | 29µM*
COC(=O)c1ccc(COC(=O)c2ccc(SC)cc2OC)cc1 | ? | 27µM* | ? | -1% | -8% | -21%
CCCS(=O)(=O)NC(=O)C1(C)CCN(C(=O)c2nc(C)oc2C)C1 (stereo not given) | / | 5% | 1% | / | / | -3%
CC(C)(O)C#Cc1ccc(CN2CCC(n3nccc3NC(=O)C3CC3)CC2)cc1 | 2% | -11% | -2% | ? | 3% | 10%
CCCCn1c(-c2ccc(OC)cc2)nc2c(=O)n(C)c(=O)[nH]c21 | 50µM* | ? | ? | -1% | / | ?
Cc1ccc(/C=C2\SC(=S)N(CCCC(=O)NNC(=O)c3ccccc3O)C2=O)cc1 | -21% | 1% | ? | -6% | 3% | 18µM*
CC1=CC(C)(C)N=C(Nc2nc(C)c3cc(C)cc(C)c3n2)N1 | -15% | 1% | 15µM* | -3% | 3% | 16µM*
